Test results published in PubChem BioAssay (NCI).
About 79,000 compounds went through this panel and 15% of them were active in at least one assay; those are over-represented in the sample as a whole. A number with no mark means an inactive call. The source made the active and inactive calls. No stated cut-off is given here; in the data, active means growth inhibition above about 70%; inactive means the rest.

assay: NCI Yeast Anticancer Drug Screen. Data for the mec2-1 strain (AID 157); settings: S. cerevisiae mec2-1 strain, at 50.0 µM (retest, dose inferred, filed as 5.0), stronger effect = higher value
Outline: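 Readout is yeast growth inhibition, normalised to vehicle-treated controls, in the mec2-1 strain exposed to compound.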

Structure (SMILES) | growth inhibition
CCCCCCCCCCCCCCCBr | 12%
CCCCCCCCCCCC(=O)OCC(C)C | 20%
O[Si](O)(c1ccccc1)c1ccccc1 | 92% (active)
O=C(c1ccccc1)C(C(=O)c1ccccc1)c1ccc2ccccc2n1 | -4%
O=C1C=CC(=O)N1c1ccccc1[N+](=O)[O-] | 100% (active)
CCCCCCCCCCCC(O)=C1C(=O)CC(O)CC1=O (centres undefined) | 97% (active)
OCCc1cccc2ccc3ccccc3c12 | 55%
O=C1C(=O)C(Cl)=C(Cl)C(Cl)=C1Cl | 99% (active)
O=C1C=CC2C(=O)c3ccccc3C(=O)C2=C1 (centres undefined) | 76% (active)
O=C(N(c1ccc(Cl)cc1)c1ccc(Cl)cc1)C(Cl)(Cl)Cl | 63%
COc1cccc2c1S(=O)(=O)C(c1ccccc1)=CC2=O | 99% (active)
COc1cc(-c2nn3c(=O)n(-c4ccc(Cl)cc4)c(=O)nc3s2)cc(OC)c1OC | 18%
O=[N+]([O-])C1(CO)COC(CCc2ccccc2)OC1 (centres undefined) | 3%
COc1ccc(C(=O)CCc2c[nH]c3ccccc23)c(O)c1 | 22%
CC/C(=C(\CC)c1ccc(OCCN2CCOCC2)cc1)c1ccc(OCCN2CCOCC2)cc1 | 62%
CCCCCCCCCCCN1C(=O)c2ccccc2S1(=O)=O | 54%
CCCCCCCCCCCC(=O)NN | 43%
CCN1CCC(O)(/C=C/c2ccccc2)C(C(=O)/C=C/c2ccccc2)C1 (centres undefined) | 80% (active)
NC(=S)NNCCC(=O)Nc1ccccc1C(F)(F)F | 2%
